In the library only some 1.6% were active in any assay of this set; here they are far more common.
KCNQ2 pot – enhances the rat KCNQ2 potassium channel; O88943; CHO-K1 KCNQ2, FluxOR thallium flux fluorescence; hits give high values; B-score at 10 µM; 310,000 tested, 0.54% active; AID 2239;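 active = fluorescence ratio B-score at least 3 SD of library B-scores, with initial fluorescence B-score within 3 of them, cut at about 5.3 in these data; same plate scores as AID 2156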;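 note: B-score of peak minus minimum over baseline fluorescence ratio after K+ and Tl+ stimulus; positive B-score means potentiation of KCNQ2 with more thallium influx and brighter signal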
Target sequence (O88943 whole entry, looked up): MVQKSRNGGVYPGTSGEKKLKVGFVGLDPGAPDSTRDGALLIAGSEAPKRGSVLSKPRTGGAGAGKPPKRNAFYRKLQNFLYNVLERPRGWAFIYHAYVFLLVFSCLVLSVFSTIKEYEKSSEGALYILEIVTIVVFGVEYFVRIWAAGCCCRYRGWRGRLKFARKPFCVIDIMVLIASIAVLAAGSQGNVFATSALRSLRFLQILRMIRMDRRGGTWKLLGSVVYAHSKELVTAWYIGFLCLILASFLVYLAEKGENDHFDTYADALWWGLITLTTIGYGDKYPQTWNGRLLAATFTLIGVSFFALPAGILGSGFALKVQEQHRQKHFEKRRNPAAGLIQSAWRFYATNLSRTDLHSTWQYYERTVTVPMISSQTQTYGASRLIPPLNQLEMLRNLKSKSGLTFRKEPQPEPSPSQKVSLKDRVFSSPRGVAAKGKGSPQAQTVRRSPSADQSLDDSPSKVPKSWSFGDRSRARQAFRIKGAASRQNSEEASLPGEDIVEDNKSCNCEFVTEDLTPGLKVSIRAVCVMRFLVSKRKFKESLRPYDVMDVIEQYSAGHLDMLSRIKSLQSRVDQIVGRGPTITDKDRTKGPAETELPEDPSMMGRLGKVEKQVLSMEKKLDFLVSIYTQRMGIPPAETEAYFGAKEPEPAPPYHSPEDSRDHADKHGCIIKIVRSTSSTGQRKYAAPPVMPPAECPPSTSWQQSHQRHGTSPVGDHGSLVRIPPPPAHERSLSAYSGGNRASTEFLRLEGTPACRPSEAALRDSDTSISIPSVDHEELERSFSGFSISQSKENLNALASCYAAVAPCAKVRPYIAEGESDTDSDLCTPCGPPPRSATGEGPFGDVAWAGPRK
KCNQ2 block – inhibitors of rat KCNQ2 potassium channel; O88943; CHO-K1 KCNQ2, FluxOR thallium flux, 20 min; hits give low values; B-score at 10 µM; 310,000 tested, 1.1% active; AID 2156;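 active = fluorescence ratio B-score at most minus 3 library SDs, with starting brightness B-score within 2 library SDs, cut at about -5.5 in these data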
KCNQ2 inh conf – rat KCNQ2 channel inhibition, confirmatory screen | activity change, negative = inhibition, % at 10 µM | KCNQ2-expressing cells, thallium flux; hits give low values | shares compounds with KCNQ2 block | 1,000 tested, 57% active;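 note: 0% = vehicle wells and values are ratio percent relative to vehicle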
KCNQ1 spec – human KCNQ1 activity in KCNQ2 inhibitor specificity screen | shares compounds with KCNQ2 block | AID 493026 | 1,000 tested, 15% active | activity change, negative = inhibition, % at 10 µM | KCNQ1-expressing cells, FluxOR thallium flux fluorescence; hits give low values;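 active = activity change at least 3 SD of negative controls below their mean in both duplicate wells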;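 note: CHO cells stably transfected with KCNQ1 and depolarized by potassium stimulus; peak minus minimum fluorescence over baseline after thallium addition; 0% = vehicle negative control and -100% = blank without thallium stimulus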
CHO Tl ctr – counter-screen for KCNQ2 inhibitors: effect in parental CHO cells; 1,000 tested, 14% active; thallium flux counter-screen; hits give low values; shares compounds with KCNQ2 block; AID 493029; activity change, % at 10 µM;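 note: 0% = vehicle negative controls with stimulus buffer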
KCNQ2 patch conf – confirmation of rat KCNQ2 potassium channel inhibitors | shares compounds with KCNQ2 block | KCNQ2-expressing cells, automated patch clamp current | calls only at 10 µM | 550 tested, 49% active | AID 588531
* = called active by the depositor; i = inactive; / = no result shown; + = active, no number. Unless noted, the rule behind the calls is not given here.

SMILES	KCNQ2 pot	KCNQ2 block	KCNQ2 inh conf	KCNQ1 spec	CHO Tl ctr	others
CCOc1cccc(CNCCO)c1OCc1ccc(Cl)cc1	0.75	i	/	/	/
Cc1ccccc1S(=O)(=O)N(CC(O)CN1C(=O)NC(C)(C)C1=O)c1ccccc1 (stereo not drawn)	0.29	i	/	/	/
CCOC(=O)N1CCC(n2c(SCC(=O)N3CCC(C)CC3)nc3ccccc3c2=O)CC1	-7.8	-7.8*	i	i	i
COC(=O)c1ccc(OC)c(CSc2nnc(COc3ccc(OC)cc3)o2)c1	/	i	/	/	/
Cn1c(C(=O)N(Cc2ccccc2)Cc2ccccn2)cc2sccc21	-8.3	-8.3*	i	i	i
COc1ccc(C(=O)CC(Nc2ccc([N+](=O)[O-])cc2)c2ccc(OC)cc2)cc1 (stereo not drawn)	-11	-11*	-26%*	i	i	KCNQ2 patch conf=i
C=CCn1c(COc2ccccc2)nnc1SCC(=O)N/N=C/c1ccc(C)cc1	/	i	/	/	/
Cc1cccn2c(CN(C)CC3Cc4ccccc4O3)c(C(=O)N3CCCCC3)nc12 (stereo not drawn)	0.25	i	/	/	/
CC1CCN(C(=S)NC(=O)c2cccc([N+](=O)[O-])c2)CC1	2.8	i	/	/	/
CCOc1ccccc1NC(=O)C(NCCN(C)C)c1ccccc1 (stereo not drawn)	1.8	i	/	/	/
CC(=O)N(CCC(Cc1ccccc1)c1ccc2c(c1)OCO2)Cc1ccccc1F (stereo not drawn)	-7.2	-7.2*	-35%*	i	i	KCNQ2 patch conf=i
Cc1ccc(NC(=O)N2N=C(c3ccc(F)cc3)CC2c2ccc(F)cc2)cc1 (stereo not drawn)	-7.9	-7.9*	i	i	i
CC(NCc1ccc(F)cc1)C(=O)Nc1cc(S(=O)(=O)N2CCCCC2)ccc1Cl (stereo not drawn)	/	i	/	/	/
Cc1ccc(NC(=O)NNC(=O)CN2C(=O)COc3ccccc32)cc1	2.1	i	/	/	/
Cc1c(C(=O)N(C)Cc2ccc(OC(F)F)cc2)oc2ccccc12	/	i	/	/	/
C=CCc1cc(/C=C2/NC(=O)N(CC)C2=O)cc(OCC)c1OCc1ccc(C(=O)O)cc1	/	i	/	/	/
CCC(C(=O)Nc1ccccc1N1CCCC1)c1ccccc1 (stereo not drawn)	-7.2	-7.2*	-36%*	i	i	KCNQ2 patch conf=+
FC(F)(F)c1cnc(Sc2ncn[nH]2)c(Cl)c1	/	i	/	/	/
O=C(COc1ccccc1Br)NCc1ccco1	0.03	i	/	/	/
N/C(Cc1ccc(Cl)cc1Cl)=N\OC(=O)c1ccccc1	4.1	i	/	/	/
S=c1nc(C2CC2)n(-c2ccccc2)[nH]1	1.9	i	/	/	/
CN1CCc2c(sc(/N=C/c3cc(Cl)ccc3O)c2C#N)C1	0.69	i	/	/	/
Cc1ccc(-c2nc(C(=O)NCC3CCCO3)cc3c2[nH]c2ccccc23)cc1 (stereo not drawn)	-12	-12*	-28%*	i	i	KCNQ2 patch conf=i
COc1ccc(CCNC(=O)CS(=O)(=O)c2cn(CC(=O)N(C(C)C)C(C)C)c3ccccc23)cc1OC	/	i	/	/	/
CC(=O)c1ccc(N2Cc3ccccc3C3(CCOCC3)C2=N)cc1	0.39	i	/	/	/
SMILES	KCNQ2 pot	KCNQ2 block	KCNQ2 inh conf	KCNQ1 spec	CHO Tl ctr	others
C=CCn1c(=O)c(C(=O)NCCc2ccccc2)c(O)c2ccccc21	-6.9	-6.9*	i	i	i
Cc1nn(CC(=O)N2CCN(c3ccccc3)CC2)c(=O)c2cccn12	0.94	i	/	/	/
CC1CCN(c2nc3ccccc3nc2C(C#N)C(=O)OC2CCCCC2)CC1 (stereo not drawn)	/	i	/	/	/
COc1cc(C(=O)NCC(c2ccco2)N2CCc3ccccc32)cc(OC)c1OC (stereo not drawn)	/	i	/	/	/
CN(C)C(=O)NC1c2ccccc2-c2ccccc21	/	i	/	/	/
Cn1c(O)c(N=Nc2ccccc2)c2ccccc21	0.09	i	/	/	/
O=C1CSC(c2cccnc2)N1Cc1ccc(Cl)c(Cl)c1 (stereo not drawn)	2.3	i	/	/	/
Cc1ccc(C2=Nc3ccccc3N(C(=O)c3ccccc3)C(C)C2)cc1 (stereo not drawn)	/	i	/	/	/
COc1cccc(-c2nc(CS(=O)(=O)CC(=O)NC3CCCc4ccccc43)c(C)o2)c1 (stereo not drawn)	-10	-10*	-32%*	i	i	KCNQ2 patch conf=+
CN(C)C(CNC(=O)c1ccc(-c2ccccc2)cc1)c1ccccc1 (stereo not drawn)	-6.6	-6.6*	i	i	i
Cc1ccc(C(=O)/C=C/C(=O)c2ccc(C)cc2)cc1	-7.5	-7.5*	i	i	i
Cc1ccc(C)c(N2CCN(C(=O)c3ccc4c(c3)c(C)c(C)n4C)CC2)c1	-6.6	-6.6*	i	i	i
CC1CN(S(=O)(=O)c2cccc(C(=O)N(CCc3ccccc3)Cc3ccccc3)c2)CC(C)O1 (stereo not drawn)	-8.3	-8.3*	-32%*	-27%*	i	KCNQ2 patch conf=+
CC(C(=O)NCCS(=O)(=O)c1ccc(Br)cc1)S(=O)(=O)c1ccc(Cl)cc1 (stereo not drawn)	/	i	/	/	/
Cc1nn(C)cc1/C=N/NC(=O)Cn1nccc1C	1.5	i	/	/	/
CCS(=O)(=O)c1nc(S(=O)(=O)c2ccc(C)cc2)c(N2CCN(C)CC2)s1	/	i	/	/	/
O=C(CCN1CCN(c2ccccc2F)CC1)c1ccc(Br)cc1	-8.5	-8.5*	i	i	i
COc1ccc(Br)cc1CN(C)C(=O)c1ccccc1OCc1c(C)noc1C	-8.6	-8.6*	i	i	i
COc1ccc2oc(C(=O)OCC(=O)NCCc3ccccc3)c(C)c2c1	0.22	i	/	/	/
CC(C)NC(C(=O)Nc1cc(Cl)cc(Cl)c1)c1ccccc1 (stereo not drawn)	-8.1	-8.1*	-36%*	i	i	KCNQ2 patch conf=i
Cc1onc(-c2c(Cl)cccc2Cl)c1/C(N)=N/OC(=O)C(C)(C)C	0.14	i	/	/	/
COc1ccc(OC)c(NC(=O)C(=S)NC2CCCCC2)c1	0.98	i	/	/	/
Cc1cc(C)nc(NCC(O)CNc2ccccc2C)n1 (stereo not drawn)	0.82	i	/	/	/
COc1ccc(NC(=O)NC2(C(=O)N3CCN(C)CC3)CCCCC2)cc1	/	i	/	/	/
CCCC[C@@H]1C[C@H]1[C@@H](NC(=O)c1cccs1)c1ccc(C(F)(F)F)cc1	-8.7	-8.7*	-18%*	i	i	KCNQ2 patch conf=i
SMILES	KCNQ2 pot	KCNQ2 block	KCNQ2 inh conf	KCNQ1 spec	CHO Tl ctr	others
Cc1ccc(-c2nn(-c3ccccc3)cc2CC(=S)N2CCOCC2)cc1	/	i	/	/	/
CCn1ncc([N+](=O)[O-])c1C(=O)Nc1ccc(C)c(C)c1	0.61	i	/	/	/
COc1ccc(CNC(c2ccccc2)c2ccc(Cl)cc2)cc1 (stereo not drawn)	-8.8	-8.8*	i	i	i
O=C(CCN1CCOCC1)c1ccccc1	-9.9	-9.9*	i	i	i
COc1ccc(-c2ccc(-c3nnc(-c4cc(OC)ccc4OC)o3)cc2)cc1	0.4	i	/	/	/
O=Nc1c(O)n(Cc2cccc(Cl)c2)c2ccccc12	/	i	/	/	/
CCOC(=O)C1=C(C)N=c2s/c(=C\c3ccc(OCC(=O)O)cc3)c(=O)n2C1c1ccccc1OC (stereo not drawn)	1.1	i	/	/	/
